According to PubChem BioAssay (NCATS):
Several values for one entry are separate records, joined by “and”; a condition that tells them apart may be missing. Identical values can stand only once. Inconclusive results are not listed. Activity calls are given as the source filed them. Calls come from the whole dose curve; as a rule, active = well fitted curve in the direction sought with a large enough effect; inconclusive = small, poorly fitted or top-dose-only effect, or another doubt; inactive = no such curve, though single readings can be large; an effect the other way counts as inactive or inconclusive.

Tests used:
[1] = biological target: Cellular tumor antigen p53 (Homo sapiens) (UniProt P04637); assay: Primary qHTS for small molecule compounds that upregulate eGFP-tagged delta133p53alpha (in N-terminal) cells. (AID 2060322); conditions: NCI-H358 eGFP-delta133p53alpha fluorescence, 24 h; activation: active compounds read high; note: nearly all actives have a fitted effect of over 75% in size; note: potency is the fitted concentration of half-maximal effect;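 for activation: cells pre-induced with doxycycline then dosed without doxycycline; series mostly up to about 56 µM; 0% = DMSO vehicle and 100% = reference activator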
Sequence of Cellular tumor antigen p53 (Homo sapiens) (P04637 whole entry, looked up): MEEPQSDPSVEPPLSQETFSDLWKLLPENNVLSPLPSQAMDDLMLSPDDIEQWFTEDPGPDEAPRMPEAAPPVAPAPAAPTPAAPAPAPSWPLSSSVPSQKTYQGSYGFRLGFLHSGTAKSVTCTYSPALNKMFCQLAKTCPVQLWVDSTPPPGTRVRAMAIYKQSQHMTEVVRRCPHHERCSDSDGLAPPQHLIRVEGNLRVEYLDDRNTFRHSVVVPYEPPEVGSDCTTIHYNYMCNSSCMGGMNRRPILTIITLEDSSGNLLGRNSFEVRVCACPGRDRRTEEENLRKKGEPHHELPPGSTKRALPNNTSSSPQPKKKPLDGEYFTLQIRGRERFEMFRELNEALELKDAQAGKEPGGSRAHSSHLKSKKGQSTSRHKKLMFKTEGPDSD
Method in brief: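 NCI-H358 cells pre-induced 24 h with 10 ng/ml doxycycline for eGFP-delta133p53alpha, plated dox-free and exposed 24 h at 37C to titrated compounds. Fixed, Hoechst-stained; gated GFP peak intensity by laser scanning cytometry, normalized to DMSO (0%) and 57.5 uM 5-azacytidine (100%).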

[2] = biological target: Aldehyde dehydrogenase, mitochondrial (Homo sapiens) (UniProt P05091); assay: qHTS for Inhibitors of the Aldehyde Dehydrogenase Family (ALDH2) Primary screen (AID 2061308);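 note: plate controls were vehicle for no effect and reference inhibitor for full effect; nearly all actives have a fitted effect of over 55% in size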
[3] = biological target: Retinaldehyde dehydrogenase 3 (Homo sapiens) (UniProt P47895); assay: qHTS for Inhibitors of the Aldehyde Dehydrogenase Family (ALDH1A3) Primary screen (AID 2061315);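 note: plate controls were DMSO vehicle for no effect and reference inhibitor for full effect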
[4] = biological target: Retinaldehyde dehydrogenase 3 (Homo sapiens) (UniProt P47895); assay: qHTS for Inhibitors of the Aldehyde Dehydrogenase Family (ALDH1A3) Validation screen (AID 2061312); note: nearly all actives have a fitted effect of over 45% in size; note: potency is the fitted concentration of half-maximal effect
[5] = BET inhibitor-based combinations targeting novel dependencies in MECOM-rearranged (r) AML: MV-4-11 cell line (AID 2202233); note: nearly all actives have a fitted effect of over 45% in size; note: potency is the fitted concentration of half-maximal effect
Method in brief: (§1)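 First, 500 cells per well were seeded; next, drugs were pinned as 11-point doses; then plates sat 48 hr in the incubator; finally CellTiter-Glo was added and luminescence read, with AUC and Z-AUC computed.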

[6] = BET inhibitor-based combinations targeting novel dependencies in MECOM-rearranged (r) AML: HNT-34 cell line (AID 2202234); note: nearly all actives have a fitted effect of over 35% in size; note: potency is the fitted concentration of half-maximal effect
Method in brief: as §1

[7] = biological target: Retinal dehydrogenase 2 (Homo sapiens) (UniProt O94788); assay: qHTS for Inhibitors of the Aldehyde Dehydrogenase Family (ALDH1A2) Confirmation screens (AID 2061314); note: nearly all actives have a fitted effect of over 65% in size; note: potency is the fitted concentration of half-maximal effect
[8] = BET inhibitor-based combinations targeting novel dependencies in MECOM-rearranged (r) AML: UCSD-AML1 cell line (AID 2202235); note: nearly all actives have a fitted effect of over 40% in size; note: potency is the fitted concentration of half-maximal effect
Method in brief: as §1

[9] = BET inhibitor-based combinations targeting novel dependencies in MECOM-rearranged (r) AML: AML-191 cell line (AID 2202236; note: nearly all actives have a fitted effect of over 35% in size; note: potency is the fitted concentration of half-maximal effect)
Method in brief: (§2)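 Each compound was tested at eleven concentrations on cells seeded at 500/well. After two days' incubation, ATP-based luminescence reported viability; responses relative to DMSO and blank wells yielded AUC and cell-line-centred Z-AUC.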

[10] = BET inhibitor-based combinations targeting novel dependencies in MECOM-rearranged (r) AML: AML-194 cell line (AID 2202237; note: nearly all actives have a fitted effect of over 40% in size; note: potency is the fitted concentration of half-maximal effect)
Method in brief: as §2

[11] = biological target: Aldehyde dehydrogenase 1A1 (Homo sapiens) (UniProt P00352); assay: qHTS for Inhibitors of the Aldehyde Dehydrogenase Family (ALDH1A1) Confirmatory screens (AID 2061316); note: % is set by controls: 0 for no effect and ±100 for the full control effect; nearly all actives have a fitted effect of over 65% in size
[12] = BET inhibitor-based combinations targeting novel dependencies in MECOM-rearranged (r) AML: SET-2 cell line (AID 2202231); conditions: SET-2 AML cells viability, CellTiter-Glo luminescence, 48 h; viability: active compounds read low, series mostly up to about 46 µM;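 note: plate controls were DMSO treated cells for no effect and wells without cells for full effect; nearly all actives have a fitted effect of over 35% in size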
Method in brief: as §2

CC1(C)CC[C@]2(C(=O)OC3OC(CO)C(O)C(O)C3O)CC[C@]3(C)C(=CCC4[C@@]5(C)CC[C@H](OC6OC(C(=O)O)C(O)C(OC7OC(CO)C(O)C(O)C7O)C6O)C(C)(C)C5CC[C@]43C)C2C1 (stereo not given in full)
inactive: activation [1] -22.1% | Potency [2] | Potency [3]

CNCc1ccc(-c2[nH]c3cc(F)cc4c3c2CCNC4=O)cc1
active: Potency [5] 11.8 µM
inactive: activation [1] 35.7% | Potency [2] | Potency [4]

O=C(NCCCNc1nc(Nc2cccc(CN3CCOCC3)c2)ncc1C1CC1)C1CCC1
active: Potency [5] 0.417 µM | Potency [6] 16.6 µM
inactive: activation [1] -15.3% | Potency [2] | Potency [4] | Potency [3]

COc1ccc2c(Oc3ccc(NC(=O)c4c(C)n(CC(C)(C)O)n(-c5ccccc5)c4=O)nc3)ccnc2c1
inactive: activation [1] 16.6% and 11.9% | Potency [2] | Potency [4] | Potency [3]
active: Potency [6] 3.32 µM

COc1cc(O)cc2c1C(=O)OC(C)CCCCCCC2 (stereo not given)
inactive: activation [1] 1.79% | Potency [2] | Potency [7] | Potency [3]

CC(C)c1cc(-c2n[nH]c(=O)n2-c2ccc3c(ccn3C)c2)c(O)cc1O
active: Potency [5] 0.0235 µM | Potency [8] 0.0468 µM
inactive: activation [1] -0.957% and -3.82% | Potency [2] | Potency [4] | Potency [3]

Cn1cncc1C(N)(c1ccc(Cl)cc1)c1ccc2c(c1)c(-c1cccc(Cl)c1)cc(=O)n2C (stereo not given)
inactive: Potency [2] | Potency [4] | Potency [3]
active: Potency [1] 26.9 µM | Potency [5] 5.25 µM | Potency [6] 0.263 µM | Potency [8] 0.372 µM | Potency [9] 4.17 µM | Potency [10] 20.9 µM

C/C=C(/C)C(=O)OC1C2OC2C2(CO2)C2C3OC(=O)C(C)C3CCC12C (stereo not given)
inactive: activation [1] 18.3% | Potency [2] | Potency [3]

C[C@H]1Oc2cc(cnc2N)-c2c(nn(C)c2C#N)CN(C)C(=O)c2ccc(F)cc21
active: Potency [5] 18.6 µM | Potency [9] 1.32 µM
inactive: activation [1] 1.43% and -2.96% | Potency [2] | Potency [4] | Potency [3]

C=C1C(=O)O[C@@H]2[C@H]1CC(=O)[C@H](C)[C@@](O)(C(=O)/C=C/C)[C@H]2OC(=O)C(C)CC (stereo not given in full)
active: Potency [1] 5.88 µM | Potency [7] 4.4 µM
inactive: Potency [2] | Potency [3] | Potency [11]

CCC1=C(C)CN(C(=O)NCCc2ccc(S(=O)(=O)NC(=O)NC3CCC(C)CC3)cc2)C1=O (stereo not given)
inactive: activation [1] -11% and 10.7% and 1.91% | Potency [2] | Potency [4] | Potency [3] | Potency [5] | Potency [6] | Potency [8] | Potency [9] | Potency [10]

C=C1C(=O)O[C@@H]2C[C@H](C)[C@@]3(O)C=C(C(C)=O)[C@]4(CC3C[C@H]12)C(=O)O[C@H]1C[C@@H](C)C(CCC(C)=O)=CC[C@H]14 (stereo not given in full)
inactive: activation [1] 4.46% | Potency [2] | Potency [3]

N#Cc1ccc(Oc2ccc3c(c2)COB3O)cc1
active: Potency [4] 2.82 µM | Potency [9] 13.2 µM
inactive: activation [1] 19.4% and -4.77% | Potency [2] | viability [12] 109% | Potency [6]

O=C(Nc1cccc(C(F)(F)F)c1)Nc1cc(S(=O)(=O)NC2CC2)ccc1-c1ccsc1
active: Potency [5] 26.3 µM
inactive: activation [1] 29.6% and 2.39% | Potency [2] | Potency [4] | Potency [3]

CN(C(=O)c1ccc(F)cc1C(F)(F)F)C1CCN(c2nnc(-c3ccnn3C)c3ccccc23)CC1
active: Potency [5] 16.6 µM
inactive: activation [1] 36.5% and 1.43% | Potency [2] | Potency [4] | Potency [3] | Potency [8] | Potency [10]

CC#C[C@@H](CC(=O)O)c1ccc(OCc2cccc(-c3ccc(C(F)(F)F)cc3)c2)cc1
inactive: activation [1] -17.2% | Potency [2] | Potency [4] | Potency [3] | Potency [6] | Potency [8]
active: Potency [9] 20.9 µM

CC1(C)C2CCC1(C)C(OC(=O)C(O)(CC(=O)O)CC(=O)O)C2 (stereo not given)
inactive: activation [1] -24.4% | Potency [2] | Potency [7] | Potency [3] | Potency [11]

COC(=O)c1ccc(OC(CO)C(O)c2ccc(O)c(OC)c2)c(OC)c1 (stereo not given)
inactive: activation [1] 9.82% | Potency [2] | Potency [7]

CCCc1cc(C)[nH]c(=O)c1CNC(=O)c1cc(-c2ccnc(N3CCN(C)CC3)c2)cc2c1cnn2C(C)C
inactive: activation [1] -12.3% | Potency [2] | Potency [4] | Potency [3]
active: Potency [5] 23.5 µM

O=C1Nc2ccc(Cl)cc2[C@@](C#CC2CC2)(C(F)(F)F)O1
inactive: activation [1] 17.5% and 0% | Potency [2] | Potency [4] | Potency [3] | Potency [8]
active: Potency [5] 23.5 µM and 20.9 µM

COc1ccc2c(Oc3ccc(NC(=O)c4c(C)n(CC(C)(C)O)n(-c5ccccc5)c4=O)cc3F)ccnc2c1
active: Potency [5] 0.209 µM | Potency [6] 4.68 µM
inactive: activation [1] -9.3% and -1.91% | Potency [2] | Potency [4] | Potency [3] | Potency [8]

C[C@@H](NC(=O)c1ncnc(N)c1Cl)c1ncc(C(=O)Nc2cc(C(F)(F)F)c(Cl)cn2)s1
inactive: activation [1] 19.6% | Potency [2] | Potency [4] | Potency [3]
active: Potency [6] 2.35 µM | Potency [8] 8.33 µM
